These results are taken from PubChem BioAssay AID602481 (Broad Institute, 2012).

Hit rate of the full screen: of about 360,000 compounds, about 340 (0.094%) were called active. This excerpt belongs to a sample that is enriched for actives. A number with no mark means an inactive call. Cut-off read from the data, not from the text of the source: active = inhibition above about 40%; inconclusive = no clear call, values can overlap the other calls; inactive = below that.

The term inhibition denotes the change of the read-out against control, counted positive when it falls.

This test has as its system 7,8-diaminopelargonic acid synthase BioA (Mycobacterium tuberculosis). The test is described as follows: M. tuberculosis BioA enzyme inhibitors, primary screen, biochemical, plate reader, single point, HTS (AID 602481). The settings on record: purified M. tuberculosis BioA enzyme, at 9.99 µM, active compounds read high.
As to `C[C@@H]1CCCCO[C@H](CN(C)C)[C@@H](C)CN([C@H](C)CO)C(=O)c2cc(N(C)C)ccc2O1`, the inhibition was -0.059%.
Then `CC(C)NC(=O)N1CCCCN2[C@@H](CO)[C@@H](c3ccc(C#C[C@@H](C)O)cc3)[C@@H]2C1`, with 2.83%; and `CC(C)CC#Cc1ccc2c(c1)O[C@H](CN(C)C(=O)Cc1cccnc1)[C@H](C)CN([C@@H](C)CO)S2(=O)=O`, with 5.43%.
`C[C@@H]1CN([C@H](C)CO)C(=O)c2cc(NC(=O)Nc3ccc(F)cc3)ccc2O[C@@H]1CN(C)Cc1ccc(Cl)c(Cl)c1`: the inhibition was -0.852%.
Turning to `C[C@H]1CN([C@@H](C)CO)S(=O)(=O)c2ccc(C#Cc3ccccc3)cc2O[C@H]1CN(C)S(=O)(=O)c1cn(C)cn1`, the inhibition was 0.612%.
Consider `CCCNC(=O)N(C)C[C@H]1Oc2ncc(C#C[C@@H](C)O)cc2C(=O)N([C@@H](C)CO)C[C@@H]1C`, for which the inhibition was -0.359%.
Under `COc1ccc2c3c(c(=O)oc2c1OCC(=O)C(C)(C)C)CCCC3` stands 0.336%; under `O=C(NCC[C@@H]1CC[C@H](NS(=O)(=O)c2cccc(F)c2)[C@H](CO)O1)c1cnccn1`, 2.18%.
Then `C[C@H](CO)N1C[C@H](C)[C@@H](CN(C)C(=O)Nc2ccc3c(c2)OCO3)Oc2ccc(NS(=O)(=O)c3ccc(Cl)cc3)cc2C1=O`, with 0.544%; and `C[C@H](CO)N1C[C@H](C)[C@H](CN(C)CC2CCCC2)Oc2ncc(-c3ccc(F)cc3)cc2C1=O`, with -5.25%.
Then `C[C@@H]1CN([C@@H](C)CO)C(=O)c2cc(C#C[C@@H](C)O)cnc2O[C@H]1CN(C)CC1CCOCC1`, with -0.205%.
Turning to `CC(=O)c1ccc(N2CCN(CC(O)c3ccccc3)CC2)cc1` (stereo not given), the inhibition is 20.2%.
Regarding `C[C@@H]1CN([C@H](C)CO)C(=O)c2cc(-c3ccccc3)cnc2O[C@H]1CN(C)C(=O)Nc1ccccc1`, the inhibition is 4.24%.
Then `CCCOc1ccc2c3c(c(=O)oc2c1OCCC)CCC3`, with 49.3% (active); and `C[C@@H]1CN([C@@H](C)CO)C(=O)c2c(c3ccccc3n2C)-c2ccccc2CO[C@H]1CN(C)S(=O)(=O)c1cccs1`, with -2.08%.
Under `CCCNC(=O)C[C@@H]1CC[C@H]2[C@H](COc3ccc(NS(=O)(=O)c4ccccc4C)cc3C(=O)N2C)O1` stands 1.74%; under `O=C(CSc1nnc(-c2ccncc2)n1C1CCCCC1)Nc1ccccc1`, -0.812%.
Then `Cc1noc(C)c1NC(=O)Nc1cccc2c1O[C@H](CN(C)S(C)(=O)=O)[C@H](C)CN([C@H](C)CO)C2=O`, with 3.42%.
On to `C[C@@H]1CN([C@@H](C)CO)S(=O)(=O)c2ccc(-c3cncnc3)cc2O[C@@H]1CN(C)C(=O)C1CC1`, for which the inhibition was -2.8%.
For `COc1cccc(S(=O)(=O)N[C@H]2C=C[C@H](CC(=O)NCc3ccc(Cl)cc3)O[C@@H]2CO)c1`, the inhibition was -1.44%.
In the case of `Cc1ccc(Cc2c(C)nc3nc(SCC(=O)NCCN4CCOCC4)nn3c2C)cc1`, the inhibition was 53.9% (active).
For the molecule `CS(=O)(=O)N1[C@H](C(=O)NCc2ccncc2)[C@@H](CO)[C@@H]2Cn3c(ccc(C4=CCCCC4)c3=O)[C@@H]21`, the inhibition was 49% (active).
Under `CCCC(=O)Nc1ccc2c(c1)OC[C@@H](C)N(Cc1ccccc1F)C[C@@H](C)[C@H](OC)CN(C)C2=O` stands -3.54%; under `O=C(CN1CCOCC1)N1CCCCN2[C@H](CO)[C@H](c3ccc(Br)cc3)[C@H]2C1`, 4.49%; under `CN1C(=O)c2cc(NC(=O)c3ccc(F)c(F)c3)ccc2OC[C@H]2O[C@@H](CC(=O)N3CCCCC3)CC[C@H]21`, 4.19%.
